Assay outcomes (PubChem BioAssay)
NR2F2 inh: inhibitors of human COUP-TFII (NR2F2); 370,000 tested, 0.7% active; inhibition, % at 8.6 µM; HEK293T NGFI-A luciferase reporter, luminescence;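 active = inhibition above a per-plate cutoff, mean inhibition of test wells between control levels plus 3 SD, cut at about 38% in these data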;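 also: cells cotransfected with COUP-TFII expression vector driving the NGFI-A reporter; 0% = median of COUP-TF2 test wells and 100% = reporter-only cells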
Target sequence (P24468 whole entry, looked up): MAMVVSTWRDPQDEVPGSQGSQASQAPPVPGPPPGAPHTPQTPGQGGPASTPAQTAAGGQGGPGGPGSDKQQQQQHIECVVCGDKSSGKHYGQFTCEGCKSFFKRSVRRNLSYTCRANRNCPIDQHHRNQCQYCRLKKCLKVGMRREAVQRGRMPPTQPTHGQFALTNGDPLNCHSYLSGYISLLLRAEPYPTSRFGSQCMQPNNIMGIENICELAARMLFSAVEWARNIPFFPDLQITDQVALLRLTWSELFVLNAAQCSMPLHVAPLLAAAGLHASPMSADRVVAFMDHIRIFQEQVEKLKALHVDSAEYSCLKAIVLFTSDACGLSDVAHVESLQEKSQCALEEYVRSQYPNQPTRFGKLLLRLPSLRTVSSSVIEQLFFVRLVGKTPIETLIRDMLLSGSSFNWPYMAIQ
LRH-1 inv ag: suppresses constitutive activity of human LRH-1; O00482; HEK293T StAR-luciferase reporter, LRH-1 transfected, 24 h; inhibition, % at 3.6 µM; 360,000 tested, 0.13% active; AID 602396;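 active = inhibition above the mean inhibition of all tested compounds plus 3 SD, cut at about 73% in these data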;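 also: 0% = DMSO wells and 100% = reporter-only cells lacking LRH-1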
SRC2 inh: human SRC2 (NCOA2) inhibition; 370,000 tested, 0.17% active; HEK293 GAL4-SRC2 luciferase reporter, luminescence; AID 651957; inhibition, % at 9 µM;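 active = inhibition above the mean inhibition of all tested compounds plus 3 SD, set per campaign, cut at about 52% in these data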;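 also: 0% = DMSO treated cells and 100% = cells given Gossypol at 36 µM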
NCOA3 inh: human NCOA3 inhibition | Q9Y6Q9 | HEK293 GAL4-SRC3 luciferase reporter, luminescence | 360,000 tested, 0.17% active | inhibition, % at 3.6 µM;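 active = inhibition above a per-campaign cutoff, the mean of all compounds plus 3 SD, cut at about 60% in these data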;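 also: 0% = DMSO-treated cells and 100% = gossypol-treated cells at 36 µM; higher means less SRC3-driven luciferase light from the GAL4 reporter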
NCOA1 inh: inhibits human SRC1 coactivator; Q15788; HEK293 GAL4-SRC1 luciferase reporter, luminescence; inhibition, % at 3.6 µM; 360,000 tested, 0.12% active; AID 588354;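 active = inhibition above the campaign mean plus 3 SD, with each screening campaign given its own cutoff, cut at about 60% in these data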;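 also: 0% = DMSO treated cells and 100% = gossypol at 36 µM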
GalR3 antag: blocks the human galanin receptor 3; O60755; HEK293 GalR3-CNG cAMP membrane potential fluorescence; galR3 body fused to GalR1 C-terminus; inhibition, % at 3 µM; 360,000 tested, 0.44% active; AID 651719;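 active = inhibition above the screen-wide average plus 3 SD, cut at about 13% in these data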;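 also: forskolin and galanin both at EC90 stimulate the cells; cAMP rise reported by CNG channel membrane potential dye signal; 0% = forskolin plus galanin with DMSO and 100% = forskolin alone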
Target sequence (O60755 1-299 limits assumed): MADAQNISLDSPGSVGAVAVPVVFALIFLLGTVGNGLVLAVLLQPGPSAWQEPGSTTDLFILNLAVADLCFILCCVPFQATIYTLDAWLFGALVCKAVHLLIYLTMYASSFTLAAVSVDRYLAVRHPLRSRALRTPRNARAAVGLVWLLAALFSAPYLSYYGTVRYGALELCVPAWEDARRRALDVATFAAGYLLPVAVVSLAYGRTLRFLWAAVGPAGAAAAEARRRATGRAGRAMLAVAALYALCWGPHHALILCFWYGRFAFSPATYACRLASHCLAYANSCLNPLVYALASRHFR
GalR3 antag conf: GalR3 (human) antagonism, confirmation | 1,600 tested, 59% active | shares compounds with GalR3 antag | inhibition, % at 3 µM | HEK293 GalR3 CNG cAMP biosensor, membrane potential fluorescence; galR3 fused to GalR1 carboxy tail; challenged with forskolin and galanin at EC90;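 active = inhibition above the primary screen's cutoff, the mean inhibition of all screened compounds plus 3 SD, cut at about 13% in these data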;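 also: 0% = forskolin plus galanin and 100% = forskolin alone with DMSO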
CNG parental: parental cell agonism counter-screen for GalR3 antagonists; shares compounds with GalR3 antag; HEK293-CNG parental cells, cAMP membrane potential fluorescence; normalised: DMSO wells 0%, forskolin wells 100%; activation, % at 3 µM; 1,600 tested, 10% active; in the data active = activation above about 1.3%
Gal4-VP16 ctr: VP16 inhibition counter-screen for COUP-TFII. HEK293 Gal4-VP16 luciferase reporter, luminescence. shares compounds with NR2F2 inh. 2,500 tested, 25% active. inhibition, % at 8.5 µM; in the data active = inhibition above about 13%
COUP-TFII conf: confirmation of human COUP-TFII (NR2F2) inhibitors; shares compounds with NR2F2 inh; HEK293 NGFI-A luciferase reporter, luminescence; inhibition, % at 8.5 µM; 2,500 tested, 45% active;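 active = mean inhibition over three repeats above a set limit taken from the earlier primary screen, cut at about 38% in these data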;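 also: 100% = cells given the luciferase reporter alone without the COUP-TF2 vector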
* marks the source's active call; other numbers are inactive results. Compounds with a hit are over-represented: about 1.1% of the library has one in this group of screens.

Results for C[C@H]1COC(=O)[C@@H](CC(=O)OC(C)(C)C)C/C=C\C[C@@H](CC(=O)N[C@H](CO)Cc2ccccc2)C(=O)N1 ?
NR2F2 inh: -5.8; LRH-1 inv ag: 0.0; SRC2 inh: -10.0; NCOA3 inh: 3.1; NCOA1 inh: 8.5; GalR3 antag: -2.6

How did O=S(=O)(c1ccccc1)N1CCC(O)(CSc2ccc(F)cc2)CC1 do in these assays?
NR2F2 inh: 40.5*; LRH-1 inv ag: 27.5; SRC2 inh: 34.9; NCOA3 inh: 22.8; NCOA1 inh: 11.7; GalR3 antag: 72.5*; GalR3 antag conf: 44.1*; CNG parental: -0.9; Gal4-VP16 ctr: 2.1; COUP-TFII conf: 27.0

What do the screens show for `O=C(N/N=C\c1c(O)ccc2ccccc12)c1ccc(O)cc1`?
NR2F2 inh: 10.9; LRH-1 inv ag: 7.3; SRC2 inh: 5.3; NCOA3 inh: 19.7; NCOA1 inh: 19.5; GalR3 antag: -3.8

What do the screens show for `COc1ccc2c(c1)C=C(CN1CCC(CO)(CCc3ccccc3)CC1)CO2`?
NR2F2 inh: -8.0; LRH-1 inv ag: 1.5; SRC2 inh: 5.1; NCOA3 inh: -0.7; NCOA1 inh: -7.1; GalR3 antag: -6.2

What do the screens show for `Cc1ccc(-c2nnn(CC(=O)N(Cc3cccs3)C(C(=O)NCC3CCCO3)c3ccco3)n2)o1` (stereo not drawn)?
NR2F2 inh: 2.9; LRH-1 inv ag: 16.3; SRC2 inh: 17.4; NCOA3 inh: 11.5; NCOA1 inh: -1.1; GalR3 antag: -2.9

Results for CN(c1ccc(C(=O)N2CCN(Cc3ccccc3)CC2)cc1)S(=O)(=O)c1ccccc1 ?
NR2F2 inh: 19.0; LRH-1 inv ag: 11.1; SRC2 inh: 3.9; NCOA3 inh: -2.8; NCOA1 inh: 6.2; GalR3 antag: -8.7

How did CCN(CC)c1ccc2cc(C(C)=O)c(=O)oc2c1 do in these assays?
NR2F2 inh: -13.6; LRH-1 inv ag: -12.3; SRC2 inh: -23.6; NCOA3 inh: -3.1; NCOA1 inh: -24.5; GalR3 antag: -5.2

How did CC(=O)N1c2ccc(S(=O)(=O)N3CCC(C(=O)Nc4cccc(C)n4)CC3)cc2CC1C (stereo not drawn) do in these assays?
NR2F2 inh: 54.1*; LRH-1 inv ag: 51.6; SRC2 inh: 24.5; NCOA3 inh: 17.8; NCOA1 inh: 14.7; GalR3 antag: 51.4*; GalR3 antag conf: 93.7*; CNG parental: -0.5; Gal4-VP16 ctr: 6.7; COUP-TFII conf: 54.2*

Results for O=C(Nc1ccc(Cc2ccncc2)cc1)c1ccc(S(=O)(=O)N2CCCC2)cc1 ?
NR2F2 inh: 68.6*; LRH-1 inv ag: 26.6; SRC2 inh: 13.1; NCOA3 inh: 26.3; NCOA1 inh: 21.7; GalR3 antag: 72.7*; GalR3 antag conf: 94.2*; CNG parental: -0.2; Gal4-VP16 ctr: 11.0; COUP-TFII conf: 52.2*

Results for COc1cccc(C(=O)NC2CCN(C(=O)N3c4ccccc4Sc4ccccc43)CC2)c1 ?
NR2F2 inh: 14.7; LRH-1 inv ag: 11.3; SRC2 inh: 16.5; NCOA3 inh: 32.4; NCOA1 inh: 4.6; GalR3 antag: -3.9

How did COc1cccc(CN(C)C(=O)CNC(=O)c2ccc(-c3ccccc3)cc2)c1OC do in these assays?
NR2F2 inh: 58.0*; LRH-1 inv ag: 26.0; SRC2 inh: 23.7; NCOA3 inh: 3.0; NCOA1 inh: 6.2; GalR3 antag: 53.3*; GalR3 antag conf: 116.1*; CNG parental: -0.9; Gal4-VP16 ctr: 2.8; COUP-TFII conf: 46.6*

What do the screens show for `CCOC(=O)C1CCN(C(=O)c2ccc(OCC(=O)Nc3cccc(C(F)(F)F)c3)c(OC)c2)CC1`?
NR2F2 inh: 65.7*; LRH-1 inv ag: 32.6; SRC2 inh: 37.3; NCOA3 inh: 12.5; NCOA1 inh: 24.6; GalR3 antag: 91.8*; GalR3 antag conf: 106.5*; CNG parental: -0.4; Gal4-VP16 ctr: -5.5; COUP-TFII conf: 59.0*

Results for C(=C\c1ccc2ccccc2n1)/c1ccccc1 ?
NR2F2 inh: -22.3; LRH-1 inv ag: -74.1; SRC2 inh: 21.2; NCOA3 inh: -35.5; NCOA1 inh: -82.5; GalR3 antag: -1.4

How did COc1ccccc1C(=O)Nc1nnc([C@@H]2C[C@H](O)[C@@H](CO)O2)s1 do in these assays?
NR2F2 inh: -8.8; LRH-1 inv ag: 19.6; SRC2 inh: -5.3; NCOA3 inh: -3.1; NCOA1 inh: 9.6; GalR3 antag: 1.4

Results for O=C(CSc1nnc(Cn2nnc3ccccc32)o1)N(Cc1ccc(F)cc1)c1ccccc1 ?
NR2F2 inh: 78.5*; LRH-1 inv ag: 50.5; SRC2 inh: 24.0; NCOA3 inh: 31.9; NCOA1 inh: 29.4; GalR3 antag: 92.5*; GalR3 antag conf: 114.2*; CNG parental: 0.1; Gal4-VP16 ctr: -0.4; COUP-TFII conf: 62.2*

Results for CCOC(=O)N/N=C/c1c(C)nn(-c2ccccc2Cl)c1Cl ?
NR2F2 inh: -45.1; LRH-1 inv ag: -59.9; SRC2 inh: -100.4; NCOA3 inh: -43.1; NCOA1 inh: -85.2; GalR3 antag: 3.3

What do the screens show for `CCN(CC)S(=O)(=O)c1cc(NC(=O)CNc2cccc(S(=O)(=O)N3CCOCC3)c2)ccc1C`?
NR2F2 inh: 56.5*; LRH-1 inv ag: 38.1; SRC2 inh: -0.2; NCOA3 inh: 27.6; NCOA1 inh: 36.5; GalR3 antag: 93.3*; GalR3 antag conf: 116.3*; CNG parental: -0.8; Gal4-VP16 ctr: 8.3; COUP-TFII conf: 53.6*

What do the screens show for `COC(=O)CCCCC1SCC(NC(=O)c2ccccc2)C1OC(C)=O` (stereo not drawn)?
NR2F2 inh: -16.0; LRH-1 inv ag: 1.3; SRC2 inh: -3.3; NCOA3 inh: 8.2; NCOA1 inh: -6.0; GalR3 antag: -2.0

Results for Cc1ccc(NC(=O)CSc2nn(-c3ccccc3)c(=S)s2)cc1S(=O)(=O)N(C)C ?
NR2F2 inh: 68.1*; LRH-1 inv ag: 28.7; SRC2 inh: 26.6; NCOA3 inh: 18.2; NCOA1 inh: -0.2; GalR3 antag: 71.5*; GalR3 antag conf: 93.1*; CNG parental: -0.4; Gal4-VP16 ctr: 2.3; COUP-TFII conf: 63.1*

What do the screens show for `Cc1[nH]c2ccccc2c1/C=N/Nc1ccccn1`?
NR2F2 inh: 4.9; SRC2 inh: 11.2; GalR3 antag: -3.9
